Sequences and labels used below:
B1: UGUUCUC (DNA:RNA)
RNA: GGGAGACCGGAAUUCAGAUUGUCCUGUUCUCUUAAAUCCCGUCGUAGCCACCA
DNA 1: CAATCTGAATTCCGGTCTCCC
DNA 2: TGGTGGCTACGACGGGATT
B2: AGAUUUA (DNA:RNA)
RNA: B1 RNA with U25A, U27A, C29U, C31A
DNA 1: CAATCTGAATTCCGGTCTCCC
DNA 2: TGGTGGCTACGACGGGATT
B3: GCGCCAC (DNA:RNA)
RNA: B1 RNA with U25G, G26C, U27G, U28C, U30A
DNA 1: CAATCTGAATTCCGGTCTCCC
DNA 2: TGGTGGCTACGACGGGATT
B4: GUCGUGG (DNA:RNA)
RNA: GGGAGACCGGAAUUCAGAUUGUCCGUCGUGGUUAAAUCCCGUCGUAGCCACCA
DNA 1: CAATCTGAATTCCGGTCTCCC
DNA 2: TGGTGGCTACGACGGGATT
B5: GUGGUUG (DNA:RNA)
RNA: B4 RNA with C27G, G30U
DNA 1: CAATCTGAATTCCGGTCTCCC
DNA 2: TGGTGGCTACGACGGGATT
B6: GUGGUGG (DNA:RNA)
RNA: B4 RNA with C27G
DNA 1: CAATCTGAATTCCGGTCTCCC
DNA 2: TGGTGGCTACGACGGGATT
B7: CCCUGGA (DNA:RNA)
RNA: B4 RNA with G25C, U26C, G28U, U29G, G31A
DNA 1: CAATCTGAATTCCGGTCTCCC
DNA 2: TGGTGGCTACGACGGGATT
B8: UGCGAUC (DNA:RNA)
RNA: B1 RNA with U27C, U28G, C29A
DNA 1: CAATCTGAATTCCGGTCTCCC
DNA 2: TGGTGGCTACGACGGGATT
B9: UGGGAGA (DNA:RNA)
RNA: B4 RNA with G25U, U26G, C27G, U29A, G31A
DNA 1: CAATCTGAATTCCGGTCTCCC
DNA 2: TGGTGGCTACGACGGGATT
B10: CGGAUGU (DNA:RNA)
RNA: B4 RNA with G25C, U26G, C27G, G28A, G31U
DNA 1: CAATCTGAATTCCGGTCTCCC
DNA 2: TGGTGGCTACGACGGGATT
B11: UGGAUGU (DNA:RNA)
RNA: B4 RNA with G25U, U26G, C27G, G28A, G31U
DNA 1: CAATCTGAATTCCGGTCTCCC
DNA 2: TGGTGGCTACGACGGGATT
B12: UGCGCGA (DNA:RNA)
RNA: B4 RNA with G25U, U26G, U29C, G31A
DNA 1: CAATCTGAATTCCGGTCTCCC
DNA 2: TGGTGGCTACGACGGGATT
B13: UGGGAUG (DNA:RNA)
RNA: B1 RNA with U27G, U28G, C29A, C31G
DNA 1: CAATCTGAATTCCGGTCTCCC
DNA 2: TGGTGGCTACGACGGGATT
B14: UGGAUUU (DNA:RNA)
RNA: B1 RNA with U27G, U28A, C29U, C31U
DNA 1: CAATCTGAATTCCGGTCTCCC
DNA 2: TGGTGGCTACGACGGGATT
B15: UGCGAUG (DNA:RNA)
RNA: B4 RNA with G25U, U26G, U29A, G30U
DNA 1: CAATCTGAATTCCGGTCTCCC
DNA 2: TGGTGGCTACGACGGGATT
B16: UGGGGGA (DNA:RNA)
RNA: B4 RNA with G25U, U26G, C27G, U29G, G31A
DNA 1: CAATCTGAATTCCGGTCTCCC
DNA 2: TGGTGGCTACGACGGGATT
B17: CUGGAGA (DNA:RNA)
RNA: B4 RNA with G25C, C27G, U29A, G31A
DNA 1: CAATCTGAATTCCGGTCTCCC
DNA 2: TGGTGGCTACGACGGGATT
B18: CUGGAUG (DNA:RNA)
RNA: B4 RNA with G25C, C27G, U29A, G30U
DNA 1: CAATCTGAATTCCGGTCTCCC
DNA 2: TGGTGGCTACGACGGGATT
B19: CGUCGAU (DNA:RNA)
RNA: B1 RNA with U25C, U28C, C29G, U30A, C31U
DNA 1: CAATCTGAATTCCGGTCTCCC
DNA 2: TGGTGGCTACGACGGGATT
B20: AGGUGGG (DNA:RNA)
RNA: B4 RNA with G25A, U26G, C27G, G28U, U29G
DNA 1: CAATCTGAATTCCGGTCTCCC
DNA 2: TGGTGGCTACGACGGGATT
B21: CCUAAUC (DNA:RNA)
RNA: B1 RNA with U25C, G26C, U28A, C29A
DNA 1: CAATCTGAATTCCGGTCTCCC
DNA 2: TGGTGGCTACGACGGGATT
B22: CCCUUAA (DNA:RNA)
RNA: B4 RNA with G25C, U26C, G28U, G30A, G31A
DNA 1: CAATCTGAATTCCGGTCTCCC
DNA 2: TGGTGGCTACGACGGGATT
B23: AACGCGA (DNA:RNA)
RNA: B4 RNA with G25A, U26A, U29C, G31A
DNA 1: CAATCTGAATTCCGGTCTCCC
DNA 2: TGGTGGCTACGACGGGATT
B24: UCAGGUU (DNA:RNA)
RNA: B1 RNA with G26C, U27A, U28G, C29G, C31U
DNA 1: CAATCTGAATTCCGGTCTCCC
DNA 2: TGGTGGCTACGACGGGATT
B25: ACUCGCA (DNA:RNA)
RNA: B1 RNA with U25A, G26C, U28C, C29G, U30C, C31A
DNA 1: CAATCTGAATTCCGGTCTCCC
DNA 2: TGGTGGCTACGACGGGATT
B26: AACAGAA (DNA:RNA)
RNA: B4 RNA with G25A, U26A, G28A, U29G, G30A, G31A
DNA 1: CAATCTGAATTCCGGTCTCCC
DNA 2: TGGTGGCTACGACGGGATT
B27: AAACGGU (DNA:RNA)
RNA: B4 RNA with G25A, U26A, C27A, G28C, U29G, G31U
DNA 1: CAATCTGAATTCCGGTCTCCC
DNA 2: TGGTGGCTACGACGGGATT
B28: GUAUUGC (DNA:RNA)
RNA: B4 RNA with C27A, G28U, G31C
DNA 1: CAATCTGAATTCCGGTCTCCC
DNA 2: TGGTGGCTACGACGGGATT
B29: UGAAUGA (DNA:RNA)
RNA: B4 RNA with G25U, U26G, C27A, G28A, G31A
DNA 1: CAATCTGAATTCCGGTCTCCC
DNA 2: TGGTGGCTACGACGGGATT
B30: GGAAUGC (DNA:RNA)
RNA: B4 RNA with U26G, C27A, G28A, G31C
DNA 1: CAATCTGAATTCCGGTCTCCC
DNA 2: TGGTGGCTACGACGGGATT
B31: UGAUGAA (DNA:RNA)
RNA: B1 RNA with U27A, C29G, U30A, C31A
DNA 1: CAATCTGAATTCCGGTCTCCC
DNA 2: TGGTGGCTACGACGGGATT
B32: GGAUUGC (DNA:RNA)
RNA: B4 RNA with U26G, C27A, G28U, G31C
DNA 1: CAATCTGAATTCCGGTCTCCC
DNA 2: TGGTGGCTACGACGGGATT
B33: CUGAUGA (DNA:RNA)
RNA: B4 RNA with G25C, C27G, G28A, G31A
DNA 1: CAATCTGAATTCCGGTCTCCC
DNA 2: TGGTGGCTACGACGGGATT
B34: CCGUUGC (DNA:RNA)
RNA: B4 RNA with G25C, U26C, C27G, G28U, G31C
DNA 1: CAATCTGAATTCCGGTCTCCC
DNA 2: TGGTGGCTACGACGGGATT
B35: GAAAUGC (DNA:RNA)
RNA: B4 RNA with U26A, C27A, G28A, G31C
DNA 1: CAATCTGAATTCCGGTCTCCC
DNA 2: TGGTGGCTACGACGGGATT
B36: AGGAGGC (DNA:RNA)
RNA: B1 RNA with U25A, U27G, U28A, C29G, U30G
DNA 1: CAATCTGAATTCCGGTCTCCC
DNA 2: TGGTGGCTACGACGGGATT
B37: GUAAUGC (DNA:RNA)
RNA: B4 RNA with C27A, G28A, G31C
DNA 1: CAATCTGAATTCCGGTCTCCC
DNA 2: TGGTGGCTACGACGGGATT
B38: AGGCUUG (DNA:RNA)
RNA: B4 RNA with G25A, U26G, C27G, G28C, G30U
DNA 1: CAATCTGAATTCCGGTCTCCC
DNA 2: TGGTGGCTACGACGGGATT
B39: ACCAGGC (DNA:RNA)
RNA: B4 RNA with G25A, U26C, G28A, U29G, G31C
DNA 1: CAATCTGAATTCCGGTCTCCC
DNA 2: TGGTGGCTACGACGGGATT

Numbering of substitutions follows the chain as printed; changes in the protein carry UniProt numbers. In all, about 16,000 sequences were measured (“ka relative to ugcaugu”: median about 0.0091, highest 2% from about 0.032 on). This excerpt belongs to a sample that is enriched for the highest values.

The test concerns the target T1, RBFOX1 RRM (Homo sapiens, UniProt Q9NWB1 109-208).
T1 sequence: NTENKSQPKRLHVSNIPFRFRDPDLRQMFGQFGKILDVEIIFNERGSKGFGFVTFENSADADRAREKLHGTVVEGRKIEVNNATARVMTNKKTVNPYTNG
As to the kind of experiment: EMSA; HiTS-Eq, 1 nM pool, 10 min; buffer printed only for the single-RNA assays: 10 mM Tris pH 7.5, 150 mM NaCl, 3.4 mM EDTA, 0.001% NP-40, 30 C. The note with it: tags: His6 N-terminal (pET28a); label: 5' 32P. The procedure, abridged:
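These values rest on relative association constants, computed from read-count changes of each RNA species versus the control reaction and normalised to the cognate motif. Reads came from free RNA recovered by 8% native PAGE after purified RbFox RRM (wild type or mutant) at increasing concentrations was equilibrated for 10 min in 50 µL with 1 nM of a 5′-radiolabelled pool with 7 randomized nucleotides and DNA-annealed flanks.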
For B1, the binding signal is 0.0181 KA relative to UGCAUGU. Consider B2, for which the binding signal was 0.00707 KA relative to UGCAUGU. The result for B3 reads 0.00734 KA relative to UGCAUGU; that for B4, 0.0185 KA relative to UGCAUGU; that for B5, 0.0321 KA relative to UGCAUGU. The result for B6 reads 0.0237 KA relative to UGCAUGU; that for B7, 0.013 KA relative to UGCAUGU.

As for B8, the binding signal was 0.0166 KA relative to UGCAUGU. The result for B9 reads 0.025 KA relative to UGCAUGU; that for B10, 0.0261 KA relative to UGCAUGU; that for B11, 0.0494 KA relative to UGCAUGU. Take B12: the binding signal was 0.0211 KA relative to UGCAUGU.

In the case of B13, the binding signal was 0.0414 KA relative to UGCAUGU. Regarding B14, the binding signal was 0.0242 KA relative to UGCAUGU. As for B15, the binding signal was 0.0369 KA relative to UGCAUGU. Next, B16: 0.0155 KA relative to UGCAUGU; B17: 0.0188 KA relative to UGCAUGU; B18: 0.0353 KA relative to UGCAUGU. The result for B19 reads 0.00831 KA relative to UGCAUGU. The result for B20 reads 0.0126 KA relative to UGCAUGU; that for B21, 0.00151 KA relative to UGCAUGU; that for B22, 0.00271 KA relative to UGCAUGU. For the molecule B23, the binding signal is 0.00453 KA relative to UGCAUGU. Next, B24: 0.0129 KA relative to UGCAUGU; B25: 0.0123 KA relative to UGCAUGU; B26: 0.00258 KA relative to UGCAUGU. As to B27, the binding signal is 0.0059 KA relative to UGCAUGU. Next, B28: 0.0151 KA relative to UGCAUGU; B29: 0.0319 KA relative to UGCAUGU.

As for B30, the binding signal was 0.0946 KA relative to UGCAUGU.

As for B31, the binding signal was 0.0191 KA relative to UGCAUGU.

Consider B32, for which the binding signal is 0.0376 KA relative to UGCAUGU. For B33, the binding signal is 0.0162 KA relative to UGCAUGU. The result for B34 reads 0.0124 KA relative to UGCAUGU. The result for B35 reads 0.0136 KA relative to UGCAUGU. Next, B36: 0.0129 KA relative to UGCAUGU.

Take B37: the binding signal was 0.0131 KA relative to UGCAUGU. Next, B38: 0.0346 KA relative to UGCAUGU. As for B39, the binding signal was 0.00626 KA relative to UGCAUGU.

Values taken from paper PMC9911399, “Two distinct binding modes provide the RNA-binding protein RbFox with extraordinary sequence specificity”.
